Among the data in PubChem BioAssay (EPA / NIEHS) are outcome and AC50 values, retold here.

Results filed as inconclusive are left out. Active and inactive are the calls of the source. Rule for the calls: active = hit-call score of the fitted dose curve at least 0.9, where 1 is the maximum; inconclusive = response in the unintended direction; inactive = score below 0.9.

For assay [1], the target named is human CYP2C9, CYP2C9 (gene 1559) (UniProt P11712). The experiment in a line: NVS_ADME_hCYP2C9: NovaScreen (NVS) CYP450-related Enzyme Activity (ADME) Assay for human CYP2C9 (AID 2283108). The essentials: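 Fluorescence readout of CYP2C9 activity (SF9-expressed human enzyme) at 0.75 h. The primary screen used 10 uM in duplicate, with concentration-response follow-up for actives; acetonitrile was the negative control.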
human CYP2C9, CYP2C9 (gene 1559), sequence (P11712 whole entry, looked up): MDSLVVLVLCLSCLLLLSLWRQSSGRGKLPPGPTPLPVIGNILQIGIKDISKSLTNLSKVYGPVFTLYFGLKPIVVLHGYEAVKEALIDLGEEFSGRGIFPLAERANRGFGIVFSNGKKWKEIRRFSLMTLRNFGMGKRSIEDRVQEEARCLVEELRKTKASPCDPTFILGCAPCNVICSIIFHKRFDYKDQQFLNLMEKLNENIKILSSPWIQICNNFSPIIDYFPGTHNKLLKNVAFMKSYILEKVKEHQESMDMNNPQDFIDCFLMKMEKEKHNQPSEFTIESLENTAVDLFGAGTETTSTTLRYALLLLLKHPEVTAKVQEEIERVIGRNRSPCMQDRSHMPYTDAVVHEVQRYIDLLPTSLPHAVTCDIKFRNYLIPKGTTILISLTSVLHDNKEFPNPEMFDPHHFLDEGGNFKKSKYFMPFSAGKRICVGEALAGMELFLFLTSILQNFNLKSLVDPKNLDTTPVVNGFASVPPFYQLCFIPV

Assay [2] has as its target Cytochrome P450 2C19 (Homo sapiens) (UniProt P33261). The experiment in a line: NVS_ADME_hCYP2C19: NovaScreen (NVS) CYP450-related Enzyme Activity (ADME) Assay for human CYP2C19 (AID 2283113).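 For AC50: potency for inhibition seen as loss of fluorescent signal.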 The essentials: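 Fluorescence intensity was measured 1 hour after chemicals were added to insect-cell-derived recombinant CYP2C19 with fluorogenic substrate. Decreased signal versus acetonitrile control was taken as reduced enzyme activity; initial testing used 10 uM in duplicate.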

Assay [3] has as its target human Beta-secretase (BACE), BACE1 (gene 23621) (UniProt P56817). The experiment in a line: NVS_ENZ_hBACE: NovaScreen (NVS) Enzymatic Assay for human Beta-secretase (BACE) (AID 2283140).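 Note: hits are inhibitors that reduce fluorescent substrate signal versus DMSO.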 The essentials: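 SF9-expressed enzyme, cell-free; fluorescent substrate readout after 1 h. Screened at 25 uM single concentration, duplicate; hits retested in concentration series. Activity relative to DMSO baseline, loss-of-signal.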

The target in assay [4] is human AKT serine/threonine Kinase 1 (AKT1), AKT1 (gene 207) (UniProt P31749). The experiment in a line: NVS_ENZ_hAKT1: NovaScreen (NVS) Enzymatic Assay for human AKT serine/threonine Kinase 1 (AKT1) (AID 2283138). Put shortly:
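Fluorescence and mobility-shift readout of kinase activity, taken 1 h post-dosing in a cell-free format with recombinant protein. Primary screen at 25 uM in duplicate; hits (e.g. 30% inhibition) retested in concentration series topping at 50 uM.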

Assay [5] addresses human Caspase 4 (CASP4), CASP4 (gene 837) (UniProt P49662). The experiment in a line: NVS_ENZ_hCASP4: NovaScreen (NVS) Enzymatic Assay for human Caspase 4 (CASP4) (AID 2283143). The essentials: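 Compounds were first tested in duplicate at 25 uM, and hits were titrated singly to a 50 uM maximum. Recombinant protease from E. coli was read by fluorescence 2 h post-dose, and activity loss was fitted against the DMSO baseline.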

The target of assay [6] is human Caspase 5 (CASP5), CASP5 (gene 838) (UniProt P51878). The experiment in a line: NVS_ENZ_hCASP5: NovaScreen (NVS) Enzymatic Assay for human Caspase 5 (CASP5) (AID 2283137). Put shortly: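 Fluorescent substrate readout of CASP5 activity (loss-of-signal), measured 2 h post-dose. Protein expressed in E. coli. Primary screen duplicate at 25 uM; actives meeting threshold (e.g., 30% inhibition) rerun singleton, max 50 uM.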
human Caspase 5 (CASP5), CASP5 (gene 838), sequence (P51878 whole entry, looked up): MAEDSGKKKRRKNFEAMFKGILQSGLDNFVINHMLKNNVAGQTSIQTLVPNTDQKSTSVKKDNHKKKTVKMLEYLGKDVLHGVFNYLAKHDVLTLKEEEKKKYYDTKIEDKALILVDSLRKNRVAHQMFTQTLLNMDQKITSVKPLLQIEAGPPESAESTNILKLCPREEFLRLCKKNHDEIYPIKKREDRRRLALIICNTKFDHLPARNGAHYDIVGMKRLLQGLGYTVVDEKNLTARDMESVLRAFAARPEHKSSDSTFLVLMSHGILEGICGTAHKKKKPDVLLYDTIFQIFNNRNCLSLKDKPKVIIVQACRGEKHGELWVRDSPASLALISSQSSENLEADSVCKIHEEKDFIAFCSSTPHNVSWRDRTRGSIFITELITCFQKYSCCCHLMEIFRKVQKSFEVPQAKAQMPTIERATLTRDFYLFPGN

The target in the next assay is Caspase-3 (Homo sapiens) (UniProt P42574). In words: NVS_ENZ_hCASP3: NovaScreen (NVS) Enzymatic Assay for human Caspase 3 (CASP3) (AID 2283139). Put shortly:
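Single-concentration screening at 25 uM in duplicate, with concentration-response follow-up to a 50 uM maximum for chemicals passing the threshold. Caspase-3 (human, E. coli-expressed) activity was read as substrate fluorescence after 1 h, with loss of signal relative to DMSO.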

For assay [7], the target named is human Caspase 8 (CASP8), CASP8 (gene 841) (UniProt Q14790). The experiment in a line: NVS_ENZ_hCASP8: NovaScreen (NVS) Enzymatic Assay for human Caspase 8 (CASP8) (AID 2283146). The essentials: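 The primary screen tested compounds in duplicate at a single 25 uM concentration, with actives followed up in concentration series. Activity of recombinant (E. coli) protease was measured by fluorescence 1 h post-dose, as signal loss against DMSO.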
human Caspase 8 (CASP8), CASP8 (gene 841), sequence (Q14790 whole entry, looked up): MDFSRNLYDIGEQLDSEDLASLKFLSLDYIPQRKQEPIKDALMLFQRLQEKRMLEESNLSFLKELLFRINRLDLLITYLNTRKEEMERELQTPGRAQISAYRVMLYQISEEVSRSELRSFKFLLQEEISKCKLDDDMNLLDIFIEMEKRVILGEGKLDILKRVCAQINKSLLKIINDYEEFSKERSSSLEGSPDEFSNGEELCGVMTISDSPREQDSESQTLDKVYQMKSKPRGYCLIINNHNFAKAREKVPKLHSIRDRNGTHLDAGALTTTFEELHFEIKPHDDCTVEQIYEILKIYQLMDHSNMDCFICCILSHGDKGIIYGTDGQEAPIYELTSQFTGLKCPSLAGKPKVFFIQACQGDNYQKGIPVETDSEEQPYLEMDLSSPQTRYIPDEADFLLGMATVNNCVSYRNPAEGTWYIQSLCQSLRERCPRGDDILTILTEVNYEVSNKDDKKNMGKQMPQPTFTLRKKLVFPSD

For assay [8], the target named is human Casein Kinase 1-delta (CK1D), CSNK1D (gene 1453) (UniProt P48730). In words: NVS_ENZ_hCK1D: NovaScreen (NVS) Enzymatic Assay for human Casein Kinase 1-delta (CK1D) (AID 2283148). Put shortly: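 Recombinant human CK1-delta, cell-free; fluorescent substrate with electrophoretic mobility-shift separation of product, read 1 h after dosing. Single 25 uM duplicate screen, then concentration-response up to 50 uM; loss of signal vs DMSO.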
human Casein Kinase 1-delta (CK1D), CSNK1D (gene 1453), sequence (P48730 whole entry, looked up): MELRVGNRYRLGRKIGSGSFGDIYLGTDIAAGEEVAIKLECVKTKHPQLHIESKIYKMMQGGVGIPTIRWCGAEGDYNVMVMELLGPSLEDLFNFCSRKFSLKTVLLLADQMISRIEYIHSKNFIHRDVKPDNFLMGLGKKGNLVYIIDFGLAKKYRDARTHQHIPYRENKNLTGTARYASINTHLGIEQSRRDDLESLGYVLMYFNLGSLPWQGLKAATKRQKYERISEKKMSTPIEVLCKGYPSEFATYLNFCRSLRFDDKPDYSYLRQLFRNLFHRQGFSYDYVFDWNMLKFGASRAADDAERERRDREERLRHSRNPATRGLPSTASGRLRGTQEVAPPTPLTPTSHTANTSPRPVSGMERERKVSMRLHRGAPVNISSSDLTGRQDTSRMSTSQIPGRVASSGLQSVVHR

The target of assay [9] is human Colony Stimulating Factor 1 Receptor (CSF1R), CSF1R (gene 1436) (UniProt P07333). The experiment in a line: NVS_ENZ_hCSF1R: NovaScreen (NVS) Enzymatic Assay for human Colony Stimulating Factor 1 Receptor (CSF1R) (AID 2283150). The essentials: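 Compounds screened in duplicate at 25 uM, then concentration-response (top 50 uM) for those passing threshold such as 30% inhibition; recombinant CSF1R activity measured 1 h post-dosing via fluorescent substrate/product mobility-shift separation, loss of signal versus DMSO.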
human Colony Stimulating Factor 1 Receptor (CSF1R), CSF1R (gene 1436), sequence (P07333 whole entry, looked up): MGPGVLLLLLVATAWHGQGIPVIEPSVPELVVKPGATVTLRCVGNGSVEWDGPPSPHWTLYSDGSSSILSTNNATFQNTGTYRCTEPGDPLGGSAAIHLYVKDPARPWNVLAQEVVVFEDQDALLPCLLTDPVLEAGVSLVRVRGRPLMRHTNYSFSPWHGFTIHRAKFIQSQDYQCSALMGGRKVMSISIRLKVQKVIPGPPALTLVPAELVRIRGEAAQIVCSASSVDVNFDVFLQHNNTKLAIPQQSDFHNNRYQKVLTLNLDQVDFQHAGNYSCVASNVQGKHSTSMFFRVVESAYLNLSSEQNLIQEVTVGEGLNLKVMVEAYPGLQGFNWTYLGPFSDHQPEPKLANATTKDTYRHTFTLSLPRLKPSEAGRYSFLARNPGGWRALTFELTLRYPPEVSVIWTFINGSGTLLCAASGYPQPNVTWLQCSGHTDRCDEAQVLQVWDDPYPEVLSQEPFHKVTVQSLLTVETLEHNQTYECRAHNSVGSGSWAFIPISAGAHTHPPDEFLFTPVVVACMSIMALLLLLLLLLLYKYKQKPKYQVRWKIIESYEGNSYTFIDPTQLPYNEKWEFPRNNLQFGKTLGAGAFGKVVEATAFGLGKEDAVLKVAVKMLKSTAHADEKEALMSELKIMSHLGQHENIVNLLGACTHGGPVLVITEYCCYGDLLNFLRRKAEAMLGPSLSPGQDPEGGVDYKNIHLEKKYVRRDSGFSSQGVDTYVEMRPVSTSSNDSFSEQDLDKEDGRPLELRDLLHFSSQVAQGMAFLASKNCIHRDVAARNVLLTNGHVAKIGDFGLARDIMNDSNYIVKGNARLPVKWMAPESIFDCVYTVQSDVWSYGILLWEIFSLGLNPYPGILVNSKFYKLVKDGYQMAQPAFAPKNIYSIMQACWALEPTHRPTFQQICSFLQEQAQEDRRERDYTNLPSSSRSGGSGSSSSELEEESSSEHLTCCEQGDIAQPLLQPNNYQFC

Assay [10] addresses human Dual Specificity Protein Phosphatase 3 (DUSP3), DUSP3 (gene 1845) (UniProt P51452). The experiment in a line: NVS_ENZ_hDUSP3: NovaScreen (NVS) Enzymatic Assay for human Dual Specificity Protein Phosphatase 3 (DUSP3) (AID 2283152). Put shortly: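 Cell-free fluorescence-intensity enzyme activity assay with recombinant protein and substrate; loss of signal fitted relative to DMSO baseline. Primary screen in duplicate at 25 uM, actives then run in concentration series; measured 0 h after dosing.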

Assay [11] has as its target human AKT serine/threonine Kinase 2 (AKT2), AKT2 (gene 208) (UniProt P31751). In words: NVS_ENZ_hAKT2: NovaScreen (NVS) Enzymatic Assay for human AKT serine/threonine Kinase 2 (AKT2) (AID 2283141). The essentials:
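Cell-free fluorescence/electrophoretic mobility shift readout of recombinant human AKT2 activity, 1 h after chemical dosing. Duplicate primary screen at 25 uM, then singleton concentration-response up to 50 uM; loss of signal versus DMSO baseline.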

For the next assay, the target named is CDK2 (gene 1017) (UniProt P24941). In words: NVS_ENZ_hCDK2: NovaScreen (NVS) Enzymatic Assay for human Cyclin-Cependent Kinase 2 (CDK2) (AID 2283144). Put shortly: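 Compounds screened in duplicate at 25 uM, then in singleton concentration-response to a maximum of 50 uM, against recombinant CDK2; kinase activity read 1 hr after dosing by fluorescence with mobility-shift separation of substrate and product.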

In assay [12] the target is human Acid Phosphatase 1 (ACP1), ACP1 (gene 52) (UniProt P24666). In words: NVS_ENZ_hACP1: NovaScreen (NVS) Enzymatic Assay for human Acid Phosphatase 1 (ACP1) (AID 2283136). The essentials:
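Cell-free fluorescence read-out of phosphatase activity, substrate and product separated by mobility shift, taken 1.5 h after compound addition; protein produced in Sf9. Single 25 uM duplicate screen, followed by concentration series for actives, scored as signal loss relative to DMSO.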

human Caspase 4 (CASP4), CASP4 (gene 837), sequence (P49662 whole entry, looked up): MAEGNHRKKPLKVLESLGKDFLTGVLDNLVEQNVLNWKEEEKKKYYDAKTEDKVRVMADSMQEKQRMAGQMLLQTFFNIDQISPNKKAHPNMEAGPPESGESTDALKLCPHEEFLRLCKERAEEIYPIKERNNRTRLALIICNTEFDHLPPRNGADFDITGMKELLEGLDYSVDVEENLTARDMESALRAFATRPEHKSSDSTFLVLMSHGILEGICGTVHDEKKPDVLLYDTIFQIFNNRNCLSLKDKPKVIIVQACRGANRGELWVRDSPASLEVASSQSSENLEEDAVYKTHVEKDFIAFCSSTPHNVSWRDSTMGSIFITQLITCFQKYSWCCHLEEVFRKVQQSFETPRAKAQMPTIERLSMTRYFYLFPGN
human AKT serine/threonine Kinase 1 (AKT1), AKT1 (gene 207), sequence (P31749 whole entry, looked up): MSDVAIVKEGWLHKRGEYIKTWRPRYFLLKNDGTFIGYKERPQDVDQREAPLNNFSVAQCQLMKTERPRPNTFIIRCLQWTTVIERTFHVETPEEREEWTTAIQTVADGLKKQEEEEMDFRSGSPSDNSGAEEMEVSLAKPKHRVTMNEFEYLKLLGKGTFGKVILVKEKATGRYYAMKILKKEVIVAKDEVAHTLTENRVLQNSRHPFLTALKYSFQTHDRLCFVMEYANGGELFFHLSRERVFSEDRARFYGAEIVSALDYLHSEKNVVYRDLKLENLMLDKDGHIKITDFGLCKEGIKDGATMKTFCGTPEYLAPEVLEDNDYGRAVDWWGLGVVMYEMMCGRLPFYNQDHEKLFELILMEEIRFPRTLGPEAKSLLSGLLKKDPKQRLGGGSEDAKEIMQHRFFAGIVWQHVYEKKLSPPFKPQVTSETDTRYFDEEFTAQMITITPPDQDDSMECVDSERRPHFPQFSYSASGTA
human Beta-secretase (BACE), BACE1 (gene 23621), sequence (P56817 whole entry, looked up): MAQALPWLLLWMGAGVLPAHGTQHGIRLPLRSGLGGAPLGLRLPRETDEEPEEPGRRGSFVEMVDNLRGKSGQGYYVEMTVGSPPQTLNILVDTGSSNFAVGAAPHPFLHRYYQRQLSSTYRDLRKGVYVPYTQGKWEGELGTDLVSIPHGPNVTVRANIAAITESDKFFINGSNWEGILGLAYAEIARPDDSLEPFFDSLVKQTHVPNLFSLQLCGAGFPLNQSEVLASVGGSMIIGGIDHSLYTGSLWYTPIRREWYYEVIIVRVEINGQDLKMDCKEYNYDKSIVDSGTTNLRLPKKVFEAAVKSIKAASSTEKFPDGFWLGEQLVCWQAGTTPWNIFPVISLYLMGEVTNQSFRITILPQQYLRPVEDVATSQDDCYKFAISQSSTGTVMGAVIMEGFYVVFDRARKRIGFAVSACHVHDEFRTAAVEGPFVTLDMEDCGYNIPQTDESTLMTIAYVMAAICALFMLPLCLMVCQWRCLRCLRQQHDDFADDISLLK
human Dual Specificity Protein Phosphatase 3 (DUSP3), DUSP3 (gene 1845), sequence (P51452 whole entry, looked up): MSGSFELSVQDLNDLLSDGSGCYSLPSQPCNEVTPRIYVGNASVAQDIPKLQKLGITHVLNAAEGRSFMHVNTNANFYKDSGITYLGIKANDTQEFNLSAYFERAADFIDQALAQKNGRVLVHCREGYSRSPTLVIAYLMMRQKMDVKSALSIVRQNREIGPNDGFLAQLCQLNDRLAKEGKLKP
human AKT serine/threonine Kinase 2 (AKT2), AKT2 (gene 208), sequence (P31751 whole entry, looked up): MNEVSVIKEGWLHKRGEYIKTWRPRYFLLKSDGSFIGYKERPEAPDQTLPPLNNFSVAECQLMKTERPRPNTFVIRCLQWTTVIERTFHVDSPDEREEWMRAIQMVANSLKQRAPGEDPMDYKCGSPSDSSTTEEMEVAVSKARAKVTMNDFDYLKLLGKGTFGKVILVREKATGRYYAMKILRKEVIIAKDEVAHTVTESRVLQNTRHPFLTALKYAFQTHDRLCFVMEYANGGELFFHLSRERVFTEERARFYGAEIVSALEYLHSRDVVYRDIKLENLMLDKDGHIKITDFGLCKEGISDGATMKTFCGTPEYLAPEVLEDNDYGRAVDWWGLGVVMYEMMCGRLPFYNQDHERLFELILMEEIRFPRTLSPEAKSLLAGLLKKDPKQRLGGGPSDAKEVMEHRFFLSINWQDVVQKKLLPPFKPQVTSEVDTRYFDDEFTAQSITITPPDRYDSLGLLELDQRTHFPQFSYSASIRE
human Acid Phosphatase 1 (ACP1), ACP1 (gene 52), sequence (P24666 whole entry, looked up): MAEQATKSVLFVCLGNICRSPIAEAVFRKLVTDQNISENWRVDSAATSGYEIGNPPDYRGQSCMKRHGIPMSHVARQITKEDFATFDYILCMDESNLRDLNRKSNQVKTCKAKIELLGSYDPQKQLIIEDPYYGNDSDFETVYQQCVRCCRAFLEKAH

Take `CCCOC(=O)c1cc(O)c(O)c(O)c1`: the result in assay [1] and in assay [2] was inactive.
For orientation: AC50 means the concentration at which the activity in the assay is half-maximal. For the compound `CN(C)C(=O)C1(N2CCCCC2)CCN(CC[C@@]2(c3ccc(Cl)c(Cl)c3)CN(C(=O)c3ccccc3)CCO2)CC1`, the values for the AC50 in [1] and in assay [2] were 1.17 µM (active) and 0.393 µM (active), respectively. Besides, in [3], the call was inactive.
In the case of `CC(C)(O)c1ccc(CNC(=O)c2cccnc2Oc2ccc3nonc3c2)cc1`, the AC50 in [1] was 13 µM (active); in assay [2], 10.9 µM (active). The compound was called inactive in assay [4].
For the compound `CCN(CC)C(=O)c1cc(S(=O)(=O)Cc2ccccc2)c(N2CCC(c3ccccc3)CC2)cc1N(CC)CCN(C)C`, the AC50 in assay [1] was 12.5 µM (active); in [2] it was 3.48 µM (active). The result in [5] was inactive.
With `Cc1cccc2ccccc12`, the result in [2] was inactive.
As to `CC(C)(c1cc(Br)c(O)c(Br)c1)c1cc(Br)c(O)c(Br)c1`, the AC50 in [1] is 2.93 µM (active).
With `CCN(Cc1cccc(S(=O)(=O)O)c1)c1ccc(C(=C2C=CC(=[N+](CC)Cc3cccc(S(=O)(=O)O)c3)C=C2)c2ccccc2S(=O)(=O)[O-])cc1`, the AC50 is 4.22 µM (active) in [1]; 5.36 µM (active) in assay [6]; 14.8 µM (active) in assay [3]; 4.96 µM (active) in assay [5]; 2.94 µM (active) in assay [9]; 12.5 µM (active) in assay [10]. For the same compound, the compound was classed as inactive (with Caspase-3 (Homo sapiens); in assay [7]; in assay [8]).
Consider `CCCCCCCCOC(=O)c1cc(O)c(O)c(O)c1`, for which the AC50 is 7.75 µM (active) in assay [1], 5.4 µM (active) in [2] and 25.4 µM (active) in [6]. The outcome in assay [4], in [11], in [5] and in assay [10] was inactive.
For `O=C(O)Cc1cc(I)c(Oc2ccc(O)c(I)c2)c(I)c1`, the outcome in assay [2], in assay [3], in assay [8] and in assay [9] was inactive.
As to `CCOC(=O)O[C@H](C)OC(=O)c1ccc2c(c1)cc(C(=O)NC1CCN(C(C)C)CC1)n2Cc1cc(-c2ccc(Cl)s2)on1`, the AC50 is 15.4 µM (active) in assay [1], 5.54 µM (active) in [2], 0.447 µM (active) in assay [3] and 23.6 µM (active) in assay [11].
In the case of `CCCCOC(=O)c1ccc(O)cc1`, the figures for the AC50 in [1] and in [2] were 7.15 µM (active) and 7.75 µM (active), respectively. Besides, the compound was called inactive in assay [3].
For `O=C1c2ccccc2C(=O)N1CCc1noc(-c2ccc(CN3CCCCCC3)s2)n1`, the half-maximal activity concentration (AC50) in [1] is 5.62 µM (active); in [2], 1.13 µM (active); in [10], 19.9 µM (active). For the same compound, the compound was classed as inactive in [8].
Take `NCc1cccc(C2CCN(C(=O)c3ccc(C#Cc4ccccc4F)o3)CC2)c1`: the AC50 is 0.112 µM (active) in assay [1], 0.23 µM (active) in assay [2] and 41.8 µM (active) in [3].
On to `O=C(Nc1ccc(Cl)cc1)Nc1ccc(Cl)c(Cl)c1`, for which the AC50 is 10 µM (active) in [2] and 16.3 µM (active) in [3]. For the same compound, the compound was called inactive in assay [8] and in assay [10].
As for `CC1(C)NC(=O)N(c2ccc([N+](=O)[O-])c(C(F)(F)F)c2)C1=O`, the AC50 in assay [2] was 2.81 µM (active).
In the case of `CN(C[C@@H](CC[N+]12CCC(C3CCCCC3)(CC1)CC2)c1ccc(Cl)c(Cl)c1)C(=O)c1cc(C(F)(F)F)cc(C(F)(F)F)c1`, the AC50 is 7.68 µM (active) in assay [1] and 29.9 µM (active) in [3]. The outcome in assay [8] was inactive.
On to `CN(C)c1ccc(C(=C2C=CC(=[N+](C)C)C=C2)c2ccc(N(C)C)cc2)cc1`, for which the AC50 in [2] is 3.32 µM (active); in assay [3], 14 µM (active).
With `Clc1cc(Cl)c2c(c1)N=C1CCCCCN1C2`, in the assay with CDK2 (gene 1017), the call was inactive.
Turning to `OC12N=C(c3ccccc3)SC1Cc1cc(Cl)ccc12` (stereo not given), the AC50 in assay [2] is 0.245 µM (active); in assay [10], 4.92 µM (active).
In the case of `O=C1CCC(C2CCCCC2)CC1`, the compound was classed as inactive in [2]. The AC50 in assay [10] is 22.2 µM (active).
On to `c1ccc2ccccc2c1`, for which the outcome (in [12]; in assay [4]; with CDK2 (gene 1017); in [8]; in assay [9]) was inactive.
For the compound `CCCCCCCCCCCC[N+](C)(C)C`, the compound was classed as inactive in assay [7].
In the case of `Oc1ccc2ccccc2c1`, the outcome with CDK2 (gene 1017) was inactive. In addition, the AC50 in assay [8] is 24.1 µM (active).
In the case of `Cc1cc(F)ccc1-c1cc(N2CC[C@@H](O)[C@H]2CO)ncc1N(C)C(=O)C(C)(C)c1cc(C(F)(F)F)cc(C(F)(F)F)c1`, the AC50 in assay [10] is 12.3 µM (active).
In the case of `c1ccc2n[nH]nc2c1`, the AC50 in [8] is 25 µM (active).
As for `CN1C(=O)N(c2ccccc2Br)Cc2cnc(Nc3ccc4c(c3)OCC(CO)O4)nc21` (stereo not given), the AC50 in [6] is 12.5 µM (active); with CDK2 (gene 1017), 11.7 µM (active); in assay [10] it was 8 µM (active).
Consider `Cc1ccc(C(C)C)cc1`, for which the compound was classed as inactive in assay [3].
Turning to `Cc1c2ccccc2c(C)c2c1ccc1ccccc12`, the AC50 in assay [2] is 7.17 µM (active). The result in assay [10] was inactive.
For `CC(=O)N1CCN(c2ccc(OC[C@H]3CO[C@](Cn4ccnc4)(c4ccc(Cl)cc4Cl)O3)cc2)CC1`, the call in assay [3] and in assay [8] was inactive.
As to `C[C@]12CC[C@@H]3c4ccc(O)cc4CC[C@H]3[C@@H]1CC[C@H]2O`, the AC50 in [2] was 0.649 µM (active). Also, the result in assay [9] was inactive.
For `Cc1ccc2oc(CN(Cc3ccccc3)C(=O)Nc3c(F)cc(F)cc3F)c(-c3ccc(Cl)cc3)c2c1`, the AC50 in assay [10] is 9.32 µM (active).
Take `CC(C)(C)c1csc(-c2cc3cc(OCc4ccccc4CC(=O)O)ccc3o2)n1`: the concentration at half-maximal activity (AC50) in assay [3] is 17.1 µM (active). Also, the call in assay [9] was inactive.
